The panel holds about 83,000 compounds, 20% with a hit somewhere; the sample as a whole holds those more often.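 For each line, cells grew in 96-well plates with the test compound present at a single concentration for 48 hours.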 Unmarked numbers belong to inactive results. Calls of active or inactive are those of the source. Rule for the calls: active = growth percent below 10; inactive = the rest.

In PubChem BioAssay (NCI) one finds growth data, which are given here for 13 molecules.

What all share (assay): NCI-60 one-dose screen, 48 h (100 = growth as untreated, 0 = no growth, -100 = all killed)
Conditions in all cases: 10 µM unless noted

The test system of assay [1] is NCI-H23 lung.
Assay [2] has as its system NCI-H226 lung.
Assay [3] concerns NCI-H322M lung.
In assay [4] the test system is HOP-62 NSCLC.
Assay [5] relates to NCI-H460 lung.
Assay [6] concerns HOP-92 NSCLC.
Assay [7] concerns NCI-H522 lung.
Assay [8] relates to A549/ATCC NSCLC.
The subject of assay [9] is 786-0 renal.
Assay [10] has as its system COLO 205 colon.

Take `COc1cc2nnc3c4cccnc4[nH]c3c2cc1OC`: the growth in assay [1] was 89.6%; in assay [2], 40.5%; in [3], 110%; in assay [4], 96.9%; in [5], 25.6%; in assay [6] it was -40.8% (active). The growth is -75.7% (active) in [7], 47.2% in [8], 7.43% (active) in assay [9] and 50.2% in [10].

Turning to `O=C(/C=C/c1ccccc1)c1ccc(O)c(CN2CCN(c3cc4c(cc3F)c(=O)c(C(=O)O)cn4C3CC3)CC2)c1`, the growth in assay [1] is 34.4%; in assay [2], 40.4%; in assay [3], 22.7%; in [4], 25.1%; in assay [5], 34.7%; in assay [6], -5.65% (active). Moreover, the growth is 1.49% (active) in [7], 17.6% in assay [8], 23.9% in assay [9] and 89.8% in assay [10].

Turning to `CCC([N+](=O)[O-])S(=O)(=O)c1ccc(C)cc1` (stereo not given), the growth in assay [1] was 93.2%; in [2], 102%; in assay [3], 112%; in [4], 84.7%; in assay [5] it was 104%; in [6], 87.9%. In addition, the growth is 89.3% in assay [7], 96.7% in assay [8], 89.4% in [9] and 115% in [10].

Take `Cc1nn(-c2ccc(F)cc2)c2ncnc(Nc3ccc(NC(=O)Nc4ccc(Cl)c(C(F)(F)F)c4)cc3)c12`: the growth in [1] was 22.4%; in assay [2] it was 58%; in [3], 67.5%; in assay [4], 45%; in assay [5] it was 10.9%; in assay [6], -8.33% (active). The growth in assay [7] is 12.1%; in assay [8] it was 50.7%; in assay [9] it was 40.7%; in assay [10], 4.15% (active).

As for `OCCN1CCN(c2nc(Nc3ccc(-c4nc5ccccc5[nH]4)cc3)c3cn[nH]c3n2)CC1`, the growth is -75.6% (active) in [1]; 106% in [2]; -89.8% (active) in assay [3]; -93.2% (active) in [4]; -85.4% (active) in assay [5]; -83.4% (active) in assay [6]. The growth in assay [7] was -85.6% (active); in assay [8] it was -91.9% (active); in assay [9], -88.5% (active); in assay [10], -81.4% (active).

Turning to `COc1ccc(CN2c3ccccc3Oc3ccccc32)cc1F`, the growth in assay [1] is 71.8%; in assay [2], 101%; in [3] it was 91.5%; in assay [4], 52.1%; in [5], 47.6%; in assay [6], 66.6%. Besides, the growth in [7] was -13.2% (active); in [8] it was 43.7%; in [9], 79.2%; in [10], 41.7%.

On to `OCC(O)c1nc2ccc3[nH]ncc3c2c2c1CCCC2` (stereo not given), for which the growth in assay [1] is 2.08% (active); in assay [2] it was -4.5% (active); in assay [3], 8.59% (active); in assay [4], 10.6%; in [5], 5.14% (active); in [6] it was -10.3% (active). Besides, the growth was 13.3% in assay [7], 6.34% (active) in [8], 4.15% (active) in [9] and 1.61% (active) in [10].

As for `CCNC(=O)Oc1ccc(/C(=C(\C)c2ccc(Cl)cc2)c2ccc(OCCN3CCCCC3)cc2)cc1`, the growth in assay [1] is 65.1%; in assay [2] it was 78.2%; in [3], 75.2%; in assay [4] it was 58.7%; in assay [5], 22.3%; in assay [6] it was 68.8%. For the same molecule, the growth in [7] was 80%; in assay [8] it was 46.1%; in assay [9] it was 41.9%; in [10], -60.9% (active).

`CCCCC[C@H]1C/C=C2/C(=O)C=C[C@@H]2C/C=C\CCCC(=O)O1`: the growth in assay [1] is -17.4% (active); in assay [2], -65.1% (active); in [3], -52.7% (active); in assay [4] it was -46.3% (active); in [5], -1.5% (active); in assay [6], -39.5% (active). The growth in assay [7] is -78.4% (active); in assay [8], -23.6% (active); in assay [9] it was -76.4% (active); in assay [10], -47.6% (active).

Consider `CN(C)S(=O)(=O)c1cccc(-c2nc3sc4c(c3c(=O)[nH]2)CCCC4)c1`, for which the growth is 44.1% in [1]; 54% in [2]; 27.2% in assay [3]; 42.7% in assay [4]; 7.27% (active) in assay [5]; 11.4% in assay [6]. For the same molecule, the growth in assay [7] is 54.7%; in [8], 25.8%; in [9], -37.1% (active); in assay [10] it was 64.6%.

As to `C=CC(=O)Nc1cccc(Nc2nc(SC)nc(-c3cccc([N+](=O)[O-])c3)c2C#N)c1`, the growth in assay [1] was 44.8%; in assay [2], 47.2%; in [3], 74%; in [4], 53.4%; in assay [5], 40.4%; in assay [6], -19.6% (active). For the same molecule, the growth in assay [7] is 38.7%; in [8], 7.62% (active); in assay [9], 63.8%; in [10], 20.3%.

In the case of `COc1cc2c(cc1-c1c(C)noc1C)ncc1nc(C3CCCCC3)n([C@H](C)COC(F)F)c12`, the growth was 59.9% in assay [1]; 53.5% in assay [2]; 40.3% in assay [3]; 39.4% in assay [4]; 53.2% in assay [5]; 34.9% in assay [6]. Also, the growth in assay [7] is 25.2%; in [8], 33.4%; in assay [9] it was 48.7%; in assay [10] it was 24.7%.

Consider `O=C(C(=O)c1ccc2c(c1)OCO2)c1ccc2c(c1)OCO2`, for which the growth was 111% in assay [1]; 99.9% in assay [2]; 122% in assay [3]; 101% in [4]; 96.6% in assay [5]; 101% in [6]. Besides, the growth in assay [7] is 102%; in assay [8] it was 99.1%; in assay [9], 109%; in assay [10], 109%.
